High-throughput results deposited in PubChem BioAssay by The Scripps Research Institute Molecular Screening Center.
Shown are actives, neighbours in structure and some others; about 2.6% of the full set was active somewhere.
Fam108B inh: blocks mouse Fam108B hydrolase in RBBP9 counter-screen; recombinant Fam108B, FP-Rh probe fluorescence polarization; inhibition, % at 9.51 µM; 0.33% of 300,000 active;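 active = inhibition above the screen mean inhibition plus 3 SD, computed separately per campaign, cut at about 18% in these data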;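 note: inhibitors lower polarization as less probe binds the enzyme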
PRMT1 FP inh: blocks human protein arginine methyltransferase 1 | 1.3% of 370,000 active | inhibition, % at 2.79 µM | recombinant PRMT1, activity-based probe fluorescence polarization | Q99873 | AID 652257;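 active = inhibition above about 21% made by adding two undisclosed values, limit read from the data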
Target sequence (Q99873 whole entry, looked up): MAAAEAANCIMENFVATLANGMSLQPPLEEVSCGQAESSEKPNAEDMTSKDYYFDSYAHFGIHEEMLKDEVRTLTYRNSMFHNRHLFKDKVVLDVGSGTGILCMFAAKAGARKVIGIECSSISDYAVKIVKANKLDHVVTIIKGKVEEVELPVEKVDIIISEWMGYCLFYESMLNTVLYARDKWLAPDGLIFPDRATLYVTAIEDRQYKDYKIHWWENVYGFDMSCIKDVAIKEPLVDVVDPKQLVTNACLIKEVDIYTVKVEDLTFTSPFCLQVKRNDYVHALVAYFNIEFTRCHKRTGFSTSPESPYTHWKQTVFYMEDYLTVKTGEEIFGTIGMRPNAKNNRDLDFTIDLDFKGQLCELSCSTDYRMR
SIAE inh: human SIAE inhibition, primary screen | 0.69% of 370,000 active | inhibition, % at 9.66 µM | AID 1053197 | SIAE FP-Rh probe binding, fluorescence polarization;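 active = inhibition above a cutoff: mean of compounds within the control limits plus 3 SD of those, cut at about 17% in these data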;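 note: 0% = plate median of compound wells and 100% = probe without SIAE protein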
PME-1 inh: blocks human protein phosphatase methylesterase 1; inhibition, % at 5.9 µM; 0.53% of 320,000 active; recombinant PME-1, FP-Rh probe fluorescence polarization; Q9Y570;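 active = inhibition above the campaign mean of all compounds plus 3 SD, cut at about 26% in these data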;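 note: competitive labeling of PME-1 active site by serine hydrolase directed probe; 0% = PME-1 with DMSO and 100% = wells lacking PME-1 enzyme; inhibitors block probe labeling so polarization falls and inhibition rises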
TCR-CD3 inh: human TCR-CD3 binding inhibition. inhibition, % at 9.4 µM. TAMRA-labeled TCR probe fluorescence, biochemical. 0.37% of 360,000 active; in the data active = inhibition above about 19%;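 note: recombinant mutant TCR 2C K166C tagged with TAMRA read by polarization; 0% = receptor in buffer alone and 100% = receptor with positive control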
PAD4 FP inh: blocks human protein arginine deiminase 4. Q9UM07. recombinant PAD4, RCA probe fluorescence polarization. inhibition, % at 6.36 µM. 0.41% of 330,000 active;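 active = percent inhibition above a cutoff equal to the mean of all tested compounds plus 3 SD, cut at about 15% in these data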;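 note: 0% = PAD4 with RCA probe and DMSO and 100% = probe without PAD4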
PRMT1 confirm: PRMT1 (human) inhibition, FP confirmation; 42% of 3,300 active; recombinant His-PRMT1, activity-based probe fluorescence polarization; inhibition, % at 2.79 µM; shares compounds with PRMT1 FP inh; AID 687036;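 active = mean inhibition across replicates above the hit cutoff derived for the earlier primary screen, cut at about 22% in these data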
An asterisk follows results filed as active; nt = no result given.

SMILES | Fam108B inh | PRMT1 FP inh | SIAE inh | PME-1 inh | TCR-CD3 inh | PAD4 FP inh | PRMT1 confirm
O=C(C1CCN(S(=O)(=O)c2ccc3[nH]c(=O)oc3c2)CC1)N1CCCN(Cc2ccccc2)CC1 | nt | -1 | 10 | nt | nt | nt | nt
Cc1ccc2c(c1)c1c(n2CC(O)CN2C(=O)CNC2=O)C(=O)CCC1 (centres undefined) | 2 | 33* | 11 | -2 | -8 | 1 | 1
CCc1ccc(NC(=O)COC(=O)CC2CCCC2)cc1 | nt | 1 | 4 | nt | -4 | 3 | nt
Oc1c(C=Nc2cccnc2)sc2ccccc12 | 6 | 65* | -14 | -8 | -19 | -5 | 45*
NC(=O)/C(=C\c1ccco1)NC(=O)c1ccco1 | nt | 20 | 14 | nt | -3 | nt | nt
O=C(COC(=O)c1ccc2ncsc2c1)Nc1cccc(Cl)c1 | nt | 33* | -18 | -16 | -10 | 12 | 2
COc1ccc(S[C@]2(C(=O)N3CCCC3)CC(=O)N(C(=O)C3CC3)[C@@H]2c2ccc(OC)cc2)cc1 | nt | 38* | -2 | nt | nt | nt | 36*
CCn1c2ccccc2c2cc(NC(=O)CSc3nnc(-c4ccccc4)n3Cc3ccco3)ccc21 | nt | 80* | 12 | nt | nt | nt | 65*
CC1CCN(c2ccc(C(=O)O)cc2NS(=O)(=O)c2ccc(Cl)s2)CC1 | nt | 4 | 6 | nt | nt | nt | nt
C[C@H](O)[C@@H]1CN2CCc3c([nH]c4c(-c5ccc6c(c5)OCO6)cccc34)[C@@H]2C[C@@H]1N(C)C(=O)c1ccco1 | nt | -5 | -6 | nt | nt | nt | nt
O=C(NC1CCCCN(Cc2cccc(Cl)c2)C1=O)c1ccc(F)cc1 (centres undefined) | nt | -1 | -3 | nt | nt | nt | nt
COc1ccc(CC(=O)OCC(=O)c2ccc(OC)c(OC)c2)cc1 | nt | 1 | 5 | -2 | 1 | 1 | nt
Cc1ccc(/C=C2/NC(=O)N(Cc3ccc(Br)cc3)C2=O)o1 | 11 | 80* | 2 | -1 | 0 | 5 | 10
Cc1ccccc1CN1CCCCC(NC(=O)Nc2cccc([N+](=O)[O-])c2)C1=O (centres undefined) | nt | -2 | -4 | nt | nt | nt | nt
CCC[C@H]1OC(=O)[C@@H]2CCCN2C(=O)[C@H]([C@H](C)Cc2ccccc2)NC(=O)[C@@H]2CCCN2C(=O)[C@@H]2CCCN2C(=O)[C@H](C(C)C)OC(=O)[C@@H]2CCCN2C(=O)[C@H](C(C)C)NC(=O)C1(C)C | nt | 2 | 3 | nt | nt | nt | nt
O=C(Sc1ccc(Cl)cc1)c1ccccn1 | 1 | 47* | 8 | 5 | -5 | 2 | 44*
COC(=O)[C@]12C[C@H](CC(=O)N3CCN(C(=O)c4ccco4)CC3)C(=O)N(CCC3=CCCCC3)C1=C[C@H](C1CCCC1)O[C@@H]2C | nt | 1 | -5 | nt | nt | nt | nt
O=C(c1ccc(Br)cc1)N1CCN(Cc2ccccc2)CC1 | -1 | 4 | -5 | 4 | 0 | 2 | nt
CS(=O)(=O)c1cc([N+](=O)[O-])c(Sc2nc3ccccc3[nH]2)c([N+](=O)[O-])c1 | 4 | 56* | 3 | 4 | 2 | 3 | 70*
Cc1ccc2nc(N3C(=O)C(O)=C(C(=O)c4ccco4)C3c3ccc(C)o3)sc2c1 (centres undefined) | -4 | 14 | -10 | -5 | -6 | -10 | nt
c1ccc(-c2nnc3sc(C4CCCCC4)nn23)cc1 | nt | -1 | -2 | nt | nt | nt | nt
O=C(COC(=O)CSc1ccc([N+](=O)[O-])cc1)NCCCc1ccccc1 | 3 | 42* | 0 | 5 | -6 | 5 | 4
O=[N+]([O-])c1cc(-c2ccc(/C=N/c3nc4ccccn4c3-c3ccco3)o2)ccc1Cl | 8 | 41* | 16 | 2 | 4 | 2 | 1
Cc1cccc(-c2nnc(SCC(=O)Nc3ccc(-c4nc5ccc(C)cc5s4)cc3)n2Cc2ccco2)c1 | nt | 41* | -21 | nt | nt | nt | 1
Cc1noc(C)c1NC(=O)Nc1ccc2c(c1)C(=O)N(C)[C@H]1CC[C@H](CC(=O)NCc3ccc(Cl)cc3)O[C@@H]1CO2 | nt | -1 | 3 | nt | nt | nt | nt
SMILES | Fam108B inh | PRMT1 FP inh | SIAE inh | PME-1 inh | TCR-CD3 inh | PAD4 FP inh | PRMT1 confirm
Cc1ccc(S(=O)(=O)N2CCC3(CC2)OCCN3S(=O)(=O)c2cccs2)cc1 | -1 | 2 | -8 | 25 | 12 | 4 | nt
C#CCNC(=O)C[C@H]1C[C@@]2(C(=O)OC)C(=C[C@H](C3CCCC3)O[C@@H]2C)N(Cc2ccco2)C1=O | nt | 4 | -4 | nt | nt | nt | nt
Cc1cc(NC(=O)COC(=O)c2ccc(S(=O)(=O)C(F)F)cc2)n(-c2ccccc2)n1 | 3 | 3 | -4 | -1 | 1 | -1 | nt
O=C(NC(Cc1ccccc1)C(=O)O)/C(=C/c1ccco1)NC(=O)c1cccc(Br)c1 (centres undefined) | 4 | 25* | -2 | -3 | 2 | 0 | 7
CC(=O)Nc1cccc(NC(=O)c2cccc(-c3ccc(O)cc3)c2)c1 | -8 | 3 | -10 | -11 | 3 | -4 | nt
Cc1oc(-c2ccccc2)cc1C(=O)NC(Cc1c[nH]c2ccccc12)C(=O)O (centres undefined) | -4 | 30* | 1 | -7 | -4 | -8 | 4
Cc1ccc(-c2nn(-c3ccccc3)cc2C=C2SC(=S)N(CCS(=O)(=O)O)C2=O)cc1 | nt | 10 | -46 | nt | 4 | nt | nt
O=C(O)c1ccc(-c2nc(-c3ccccc3)c(-c3cccs3)[nH]2)cc1 | 4 | 0 | -3 | 11 | 8 | 1 | nt
O=C(NCc1n[nH]c(=S)n1-c1cccc(C(F)(F)F)c1)c1ccc(S(=O)(=O)N2CCCCC2)cc1 | 2 | 28* | -4 | 5 | 4 | 3 | 8
CCOc1ccc(C=Nc2cccc3ncccc23)cc1 | 0 | 3 | 4 | 0 | -3 | -5 | nt
COc1cccc(NC(=O)CSc2nc3c(sc4ccccc43)c(=O)n2CCN(C)C)c1 | -4 | 68* | 1 | -5 | -4 | -2 | 68*
COc1ccccc1NC(=O)CCc1nc2ccccc2s1 | -3 | -1 | 4 | 3 | 5 | -2 | nt
CCCNC(=O)Cn1sc2nc(C)cc(C)c2c1=O | -5 | 93* | 1 | -10 | -6 | -1 | 94*
CCOC(=O)C1CCCN(C2CC(=O)N(c3ccc(C)cc3)C2=O)C1 (centres undefined) | 0 | 19 | 4 | 0 | -3 | 0 | nt
COc1ccc(CCN2C(=O)CC(NNC(=O)c3ccccc3Br)C2=O)cc1 (centres undefined) | 1 | -2 | -1 | 5 | 16 | 3 | nt
N#CC(Sc1ccccn1)c1ccc(Cl)cc1 (centres undefined) | 3 | 46* | 3 | 2 | -5 | -9 | 35*
COc1ccc(CC(/C=C/c2ccc(F)cc2)c2ccccc2)cc1 (centres undefined) | nt | 0 | -2 | nt | nt | nt | nt
Cn1c(=O)c(=O)n(C)c2cc(N3CCOCC3)c(NS(=O)(=O)c3ccc(F)c(Cl)c3)cc21 | 3 | 2 | 5 | 12 | 5 | -3 | nt
CCN(CC)CCn1c2ccccc2c2n[nH]c(=S)nc21 | -2 | 85* | 3 | 1 | 4 | -1 | 58*
